# PubChem BioAssay AID434958 (Southern Research Specialized Biocontainment Screening …, 2010)
# Screen size: about 1,200 compounds; about 400 (33%) were called active. The rule behind the calls is not given here. Only a sample is shown. Entries that show only a call come without a potency. Potency and affinity values are given separately.
# Test: mammalian cell cytotoxicity, dose response, cytotoxicity control (AID 434958);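 note: cells exposed to compound for 72 hours before readout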
# Settings: cytotoxicity counter-screen; series mostly up to 40 µM
row,Structure (SMILES),outcome
1,COc1ccc(Nc2cc(C(=O)NCc3ccco3)c3ccccc3n2)c(OC)c1,inactive
2,CCC(=O)Nc1cc(OC)c(NC(=O)c2ccccc2)cc1OC,inactive
3,CC(C)C(=O)Nc1ccc(NC(=S)NC(=O)c2ccc([N+](=O)[O-])cc2)cc1,inactive
4,Cn1c(O)c(C2=c3ccccc3=NC2=O)[nH]c1=S,inactive
5,C=CCNC1=C(Cl)C(=O)N(c2cccc(Cl)c2Cl)C1=O,inactive
6,O=C(CN1C(=O)c2cccc([N+](=O)[O-])c2C1=O)N1CCN(c2ccc(F)cc2)CC1,inactive
7,Cc1cc(C)c(O)c(-c2cc(C(=O)NCc3ccccc3)[nH]n2)c1,inactive
8,CCCn1nc2cc(C(=O)NCCCCc3ccccc3)ccc2c1OCC,inactive
9,COCCCNc1nc(SCc2ccccc2)nc2sc3c(c12)CCC3,inactive
10,CCC(CC)c1nnc(NC(=O)c2ccc(N3CCCCC3)c([N+](=O)[O-])c2)s1,inactive
11,Cc1cc2ccccc2n1CCNC(=O)COc1ccccc1,inactive
12,Cc1ccc(C(=O)NCCc2nnc3ccc(SCC(=O)Nc4ccccc4C)nn23)cc1,inactive
13,O=C(CNc1ccccc1Cl)Nc1cc(S(=O)(=O)N2CCOCC2)ccc1Cl,inactive
14,CCN(CC)c1ccc(S(=O)(=O)N2CCOCC2)cc1NC(=O)CSc1cccc[n+]1[O-],inactive
15,CC(=O)COc1ccc2c3c(c(=O)oc2c1C)CCCCC3,inactive
16,CCOC(=O)Cn1nc(-c2ccc(C)cc2)c2ccccc2c1=O,inactive
17,CCOC(=O)C1CCN(C(=O)CCCCn2c(=O)[nH]c3ccccc3c2=O)CC1,inactive
18,Cc1ccc(NC(=O)C2(c3ccccc3)CC2(Cl)Cl)cc1C (stereo not given),inactive
19,CCOc1cc(/C=N\Nc2ccc([N+](=O)[O-])cc2)ccc1OCC(=O)Nc1ccc(C)c(C)c1,inactive
20,Cc1ccccc1OCC(=O)Nc1ccccc1N1CCCCC1,inactive
21,CN(C)C(=O)c1ccc(-n2nc(C(F)(F)F)c3c2CCCC3)cc1,inactive
22,CC(=O)Nc1cccc(/C(C)=N/NC(N)=S)c1,inactive

row,Structure (SMILES),outcome
1,Cc1c(-c2ccccc2)cnc2c(C)cccc12,inactive
2,Cc1cc(NC(=O)CSc2ncnc3c2cnn3-c2ccccc2)no1,inactive
3,Cc1cc(NC(=O)COc2nnc(-c3ccccc3)c3ccccc23)no1,inactive
4,CCOC(=O)c1ccc(C(=O)NNC(=O)C2CC=CCC2)cc1 (stereo not given),inactive
5,O=C(Nc1ccccc1)c1c2c(nc3ccccc13)CCCC2,inactive
6,CC12CCC(C/C1=N/NC(=O)Nc1ccccc1)C2(C)C (stereo not given),inactive
7,Cc1cc(C)c(C)c(S(=O)(=O)N2C(=S)NC(=O)C2C(C)C)c1C (stereo not given),inactive
8,O=C(c1cc2c(s1)CCCC2)n1cccn1,inactive
9,O=C(N/N=C\c1cn[nH]c1-c1ccc(Cl)cc1)c1cccs1,inactive
10,O=C(CSc1nnc(SCc2ccc(Cl)cc2)s1)c1ccc2c(c1)OCO2,inactive
11,C=CCSc1nc2c(c(-c3ccsc3)c1C#N)CN(C)CC2,inactive
12,O=C(NN1C(=O)C2C(C1=O)C1C=CC2C12CC2)c1ccncc1 (stereo not given),inactive
13,O=c1[nH]c(CN(CCO)CCO)nc2c1C1(CCCCC1)Cc1ccccc1-2,inactive
14,CN(/N=C/c1ccncc1)c1cnc2ccccc2n1,inactive
15,c1ccc(-c2n[nH]c3c2CCC3)cc1,inactive
16,CSc1ncnc2c1ccn2CC(=O)Nc1ccc(C)c(C)c1,inactive
17,CCCOc1ccccc1NC(=O)/C=C/C(N)=O,inactive
18,CC(=O)OCC(=O)Nc1ccc(C(C)=O)cc1,inactive
19,CC(C)(C)[C@@H]1C=C(C(=O)Nc2ccccc2)O[C@H](OCc2ccc(CO)cc2)C1,inactive
20,Cc1cccnc1NC(=S)NC(=O)c1cncc(Br)c1,inactive
21,COc1ccc(CNC(=O)C2CCN(S(=O)(=O)c3c(C)noc3/C=C/N(C)C)CC2)cc1,inactive
22,CC(C)(C)C1CCC(OCC(O)CN2CCN(c3ccccn3)CC2)CC1 (stereo not given),inactive

row,Structure (SMILES),outcome
1,COc1ccc(-c2csc(-c3cccs3)n2)c(OC)c1,inactive
2,CCC(=O)Oc1oc(-c2ccccc2)nc1C=Nc1ccc(C)cc1,inactive
3,CCn1cc(C(=O)O)c(=O)c2cc(F)c(N3CCN(C(=S)NC(=O)c4ccccc4C)CC3)cc21,inactive
4,COC(=O)c1cc(OC)c(OC)cc1NC(=S)N1CCN(C)CC1,inactive
5,Cc1nnc(SCC2=C(C(=O)O)N3C(=O)C(NC(=O)COc4ccc(F)cc4)C3SC2)s1 (stereo not given),inactive
6,COc1ccc(C(=O)Nc2cccc3c2CCCC3)c(OC)c1,inactive
7,CC1CN(C(=S)NC(=O)c2cccc([N+](=O)[O-])c2)CC(C)O1 (stereo not given),inactive
8,COc1cc(C(=S)N2CCOCC2)ccc1OC(=O)c1ccc([N+](=O)[O-])cc1[N+](=O)[O-],inactive
9,O=C(Oc1c(-c2ccccc2)c(=O)n2c3c(cccc13)CC2)c1cccc([N+](=O)[O-])c1,inactive
10,CN(C)c1ccc(/C=N/NC(N)=S)cc1[N+](=O)[O-],inactive
11,O=C(CCCCCN1C(=O)c2cccc([N+](=O)[O-])c2C1=O)Nc1ccccc1F,inactive
12,CC(=O)NC(=S)Nc1ccc(NC(=O)c2cccs2)cc1,inactive
13,CCN=c1scc(-c2ccccc2)n1/N=C/c1ccccn1,inactive
14,CC1CCc2nc(NC(=O)C3COc4ccccc4O3)sc2C1 (stereo not given),inactive
15,COc1ccc(CCNCc2csc3nc4ccccc4n23)cc1OC,inactive
16,Cc1cc(C)cc(NC(=S)NN)c1,inactive
17,CSc1ccc(/C=C/C(=O)NC23CC4CC(CC(C4)C2)C3)cc1,inactive
18,c1ccc(-c2cc3ccccc3[nH]2)cc1,inactive
19,C/C(=N\NC(=O)c1cc2c(s1)CCC(C)C2)c1ccc[nH]1 (stereo not given),inactive
20,Cc1cccc2c(C(=O)n3cccn3)cc(-c3ccccc3Cl)nc12,inactive
21,O=C(Oc1c(-c2ccccc2)c(=O)n2c3c(cccc13)CC2)c1ccc(F)cc1,inactive
22,COc1ccccc1-c1cc(C(=O)Nc2c(C)n(C)n(-c3ccccc3)c2=O)no1,inactive

row,Structure (SMILES),outcome
1,COc1ccc(OC)c(-c2cc(C(=O)Nc3c(C)n(C)n(-c4ccccc4)c3=O)no2)c1,inactive
2,O=C(CCSc1ccc(Cl)c(Cl)c1)NC12CC3CC(CC(C3)C1)C2,inactive
3,COc1ccnc(CS(=O)c2nc3cc(OC(F)F)ccc3[nH]2)c1OC (stereo not given),inactive
4,O=C(CSc1ccc([N+](=O)[O-])cn1)Nc1ccc(N2CCOCC2)cc1,inactive
5,CC(C(=O)Nc1cc([N+](=O)[O-])ccc1Cl)N1CCN(c2ccccc2O)CC1 (stereo not given),inactive
6,O=C(Nc1ccc(N2CCCCC2)cc1)c1cc([N+](=O)[O-])cc([N+](=O)[O-])c1,inactive
7,O=C(Nc1ccccc1N1CCCC1)c1ccc2c(c1)OCO2,inactive
8,CCOC(=O)COc1ccc2nsnc2c1,inactive
9,CN(C)c1ccc(N=Nc2cccc3ccoc23)cc1,inactive
10,N#C/C(C(=O)NCc1ccco1)=C1/SC=C(c2ccccc2)N1c1ccccc1,inactive
11,CCOc1ccc(-c2nc(-c3ccccc3C)no2)cc1,inactive
12,COc1cc(NC(=S)NC(=O)c2ccco2)ccc1NC(=O)C(C)C,inactive
13,Cc1n[nH]c(C)c1CCCOc1ccccc1,inactive
14,COc1cc(NC(=O)c2ccccc2)c(OC)cc1NC(=O)CN1CCOCC1,inactive
15,COc1ccc(C(=O)CN(C(=O)c2ccc(Cl)cc2)N2C(=O)c3ccccc3C2=O)cc1,inactive
16,COc1cc(NC(=O)c2ccccc2Cl)ccc1NC(=O)c1ccco1,inactive
17,O=C(CN1CCN(S(=O)(=O)c2ccc(F)cc2)CC1)Nc1ccc2c(c1)OCCO2,inactive
18,O=c1[nH]c(CSc2nnc3ccccn23)nc2ccccc12,inactive
19,Cc1ccc(C(=O)NN2C(=O)/C(=C/c3cccn3C)SC2=S)cc1,inactive
20,O=C(CCN1C(=O)/C(=C/c2ccccc2F)SC1=S)Nc1ccccn1,inactive
21,CN(c1ccc(OCC(=O)Nc2ccc3[nH]c(=O)[nH]c3c2)cc1)S(=O)(=O)c1ccc(Cl)cc1,inactive
22,CCN1C(=O)C(O)(CC(=O)c2ccc(-n3cccc3)cc2)c2ccccc21 (stereo not given),inactive

row,Structure (SMILES),outcome
1,NC(=O)Nc1ccc(C(=O)OCC(=O)Nc2ccc(Cl)cn2)cc1,inactive
2,O=C(Cn1ncc2c3ccccc3n(Cc3ccccc3F)c2c1=O)NCCCN1CCCC1=O,inactive
3,CSc1nc(-c2ccc(Cl)cc2)nn1S(=O)(=O)c1ccccc1,inactive
4,Cc1cccc(N2CCN(CC3CCCCC3)CC2)c1C,inactive
5,CCOC(=O)Cc1nc2ccccc2[nH]1,inactive
6,CCOC(=O)c1[nH]c2ccccc2c1NC(=O)Nc1ccc(OC)cc1,inactive
7,COc1ccc(CNC(=O)c2sc3nc4c(c(C(F)(F)F)c3c2N)CCC4)cc1,inactive
8,O=C(O)CSc1ncnc2c1sc1nc(-c3ccccc3)c3c(c12)CCC3,inactive
9,CC(C)(C)c1ccc(C(=O)Oc2ccc3c(c2)OCC3=O)cc1,inactive
10,CS/C(N)=N/N=C/c1cc(Br)cc(Br)c1O,inactive
11,CCOC(=O)N1CCN(C(=O)CSc2nnc(-c3ccccc3OC)o2)CC1,inactive
12,NNC(=O)c1cccc(O)c1,inactive
13,O=C(N/N=C/c1cccc(NC(=O)c2ccc(Cl)cc2)c1)c1cccc(O)c1,inactive
14,Cc1cc(C2C(=O)c3ccccc3C2=O)c(C)c(C)c1C,inactive
15,CCCCNC(=O)/C(=C/c1ccccc1)NC(C)=O,inactive
16,CCOC(=O)c1ccc(-c2ccc(C=O)o2)cc1,inactive
17,COc1ccc([C@H]2CC(=O)C=C(/C=C/c3ccccc3)C2)cc1OC,inactive
18,NS(=O)(=O)c1cccnc1Nc1c(Cl)cccc1Cl,inactive
19,COCCSc1nc2sc3c(c2c(=O)n1-c1ccccc1)CCN(C)C3,inactive
20,CCOC(=O)C1CCCN(c2ccc(NC(=O)c3snc4c(=O)[nH]cnc34)cc2)C1 (stereo not given),inactive
21,O=C(COC(=O)c1ccc([N+](=O)[O-])s1)NCc1ccccc1,inactive
22,Cc1ccsc1C(=O)NNC(=O)c1csc(N2CCOCC2)n1,inactive
